Screens as filed in PubChem BioAssay.
sEH act: soluble epoxide hydrolase (human) activation; P34913; purified human sEH enzymatic activity, activator screen; activation, % at 2 µM; 91,000 compounds, 0.04% hits; AID 717; in the data active means activation above about 37%
sEH inhibitor: inhibitors of human soluble epoxide hydrolase; P34913; recombinant human sEH enzymatic activity assay; inhibition, % at 2 µM; 91,000 compounds, 0.34% hits; AID 707; in the data active means inhibition above about 80%
CYP2C19 activ: activators of human cytochrome P450 2C19; activation factor at 5 µM; P33261; AID 1025; recombinant CYP2C19, luciferin-H EGE luminescence; active compounds read high; 0 = fully inhibited enzyme, 1 = untreated enzyme; 96,000 tested, under 10 active;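 active means activation factor of at least 2 at 5 µM in the primary screen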
CYP2C19 inhib: inhibitors of human CYP2C19 | P33261 | CYP2C19 Supersomes, luciferin-H EGE luminescence, 30 min | inhibition, % at 5 µM | 96,000 compounds, 21% hits | AID 778;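 active means CYP2C19 inhibition above a set limit at 5 µM in the primary screen, cut at about 50% in these data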
CYP2C9 inhib: blocks human cytochrome P450 2C9. CYP2C9 Supersomes, luciferin-H conversion, luminescence. inhibition, % at 5 µM. P11712. 96,000 compounds, 20% hits;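 active means blocking of liver enzyme CYP2C9 beyond about 50% at 5 µM, limit read from the data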
Target sequence (P11712 whole entry, looked up): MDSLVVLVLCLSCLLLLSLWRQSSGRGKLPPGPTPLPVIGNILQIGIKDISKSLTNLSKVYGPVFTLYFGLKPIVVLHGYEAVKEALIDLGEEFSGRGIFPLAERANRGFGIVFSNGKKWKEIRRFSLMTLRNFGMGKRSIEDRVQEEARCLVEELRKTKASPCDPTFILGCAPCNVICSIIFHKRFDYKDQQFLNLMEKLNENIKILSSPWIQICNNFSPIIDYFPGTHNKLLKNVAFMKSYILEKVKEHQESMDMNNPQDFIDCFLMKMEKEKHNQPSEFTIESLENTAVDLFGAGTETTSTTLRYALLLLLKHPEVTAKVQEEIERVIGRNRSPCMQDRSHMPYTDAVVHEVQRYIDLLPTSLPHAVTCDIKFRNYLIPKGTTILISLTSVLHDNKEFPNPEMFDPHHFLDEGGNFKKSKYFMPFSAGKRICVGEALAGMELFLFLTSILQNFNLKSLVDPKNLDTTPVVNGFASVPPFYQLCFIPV
CYP2C9 act: activators of human CYP2C9; recombinant CYP2C9, luciferin-H conversion, luminescence; active compounds read high; factor 1 = untreated enzyme, 0 = blocked; 96,000 compounds, 1.4% hits; activation factor at 5 µM; AID 1024; P11712;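 active means activation factor of 2 or more for CYP2C9 at a 5 µM dose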
Each line names hits and unclear results; the compound was inactive in the other large screens. An excerpt weighted towards active compounds, which were near 27% of everything screened.

COc1ccc(C=O)cc1CSc1nnc(COc2cccc3cccnc23)o1	none (no result: CYP2C19 activ, CYP2C19 inhib, CYP2C9 inhib, CYP2C9 act)
O=C(Nc1nc2ccc(S(=O)(=O)N3CCCCC3)cc2s1)c1ccncc1	CYP2C19 inhib 86.2, CYP2C9 inhib 84.5
CN1CCC(OC(=O)c2cccc(Br)c2)CC1	none
CCCCc1ccc(NC(=S)NCc2cccs2)cc1	none
Clc1cccc(-c2nnc(SCc3nc4ccccc4[nH]3)n2Cc2ccco2)c1	CYP2C19 inhib 82.5, CYP2C9 inhib 87.0
N#Cc1nc(-c2ccco2)oc1N1CCc2ccccc2C1	CYP2C19 inhib 68, CYP2C9 inhib 86
Cc1ccc(S(=O)(=O)N2CCN(C(=O)COc3ccc(-c4nnco4)cc3)CC2)cc1	none (no result: sEH act, sEH inhibitor)
COc1ccc(-n2c(O)cnc2Nc2nc(C)cc(C)n2)cc1OC	none
CC(=O)Nc1ccc(S(=O)(=O)N2CCN(c3cc(C)ccc3C)CC2)cc1	CYP2C9 inhib 85.3 (no result: sEH act, sEH inhibitor)
COCCNC(=O)C(c1ccccc1C)N(C(=O)Cn1nnc2ccccc21)c1cccnc1 (stereo unspecified)	none (no result: CYP2C19 activ, CYP2C19 inhib, CYP2C9 inhib, CYP2C9 act)
COc1cccc(C(=O)CN2CCN(S(=O)(=O)c3ccc(Br)cc3)CC2)c1	none
CCn1c(=O)cc(SCC(=O)N2CCN(c3ccccc3F)CC2)c2ccccc21	CYP2C9 act 2.2
O=S(=O)(c1ccc(Cl)cc1)N1CCC(N2CCCCCC2)CC1	none (no result: sEH act, sEH inhibitor)
CCOC(=O)N1CCN(C(=O)C2CCN(Cc3nc(-c4ccccc4C)oc3C)CC2)CC1	none (no result: sEH act, sEH inhibitor)
Cc1cc(Nc2ccc3ccccc3c2)n2ncnc2n1	none (no result: sEH act, sEH inhibitor)
O=S(=O)(N1CCCCC1)N1CCN(c2ccc(F)cc2)CC1	CYP2C19 inhib 57.5
O=C(Cc1ccccc1)NCCn1ccc2ccccc21	CYP2C19 inhib 75.7 (no result: sEH act, sEH inhibitor)
CCN(CC)S(=O)(=O)c1ccc(NC(=O)C(OC)c2ccccc2)cc1 (stereo unspecified)	CYP2C9 inhib 55.0
COc1ccccc1-c1noc(-c2ccncc2)n1	CYP2C19 inhib 89
CC(C)(C)C(=O)NC1CCN(S(C)(=O)=O)CC1	none (no result: CYP2C19 activ, CYP2C19 inhib, CYP2C9 inhib, CYP2C9 act)
Cn1c(Sc2ccc(Cl)cc2)c(C=O)c2ccccc21	CYP2C9 inhib 95.8
CC1(C)CC(=O)C2=C(C1)NC(SCC(=O)Nc1ccccc1)=C(C#N)C21CCCCC1	none
COc1ccc(NC(=O)c2cc(-c3cccnc3)nc3c(C)c(C)ccc23)c(OC)c1	CYP2C19 inhib 80, CYP2C9 inhib 86
CCCCN(C(=O)NC(=O)C1=C(N2CCOCC2)/C(=C/c2ccccc2)CC1)S(C)(=O)=O	CYP2C19 inhib 79, CYP2C9 inhib 78 (no result: sEH act, sEH inhibitor)
O=C(c1ccccc1)c1cncc(Br)c1	none
CCSc1nnc(-c2cccs2)o1	none
O=c1[nH]cnc2c1N1CCC2CC1	none
CCOC(=O)c1sc2nc(CC(=O)OC)nc(NCCN3CCOCC3)c2c1C	CYP2C19 inhib 54.5, CYP2C9 inhib 50.8
Cc1ccc(Cn2cccc(NC(=O)NC3CCCCC3)c2=O)cc1	CYP2C19 inhib 64.8
CCc1ccccc1-n1c(-c2ccncc2)n[nH]c1=S	CYP2C19 inhib 68, CYP2C9 inhib 68 (no result: sEH act, sEH inhibitor)
CCOc1ccc(N2C(=O)CC(N)C2=O)cc1 (stereo unspecified)	none (no result: CYP2C19 activ, CYP2C19 inhib, CYP2C9 inhib, CYP2C9 act)
CCCCOC(=O)CSc1nc2c(cc1C#N)C(=O)CC(C)(C)C2	CYP2C9 inhib 64
CS(=O)(=O)N1CCN(c2c(Cl)cccc2[N+](=O)[O-])CC1	none
CC(C)OC(=O)CN1CCN(S(=O)(=O)c2cc(Cl)ccc2Cl)CC1	CYP2C19 inhib 83, CYP2C9 act 2.1 (no result: sEH act, sEH inhibitor)
Cc1cccc2nc(C(F)(F)F)nc(=O)n12	none
Cc1ccc(N2C(=O)c3ccccc3C2Nc2ccccc2F)nc1 (stereo unspecified)	none
COCCNS(=O)(=O)c1ccc2c(c1)C(=O)c1cc(S(=O)(=O)NCCOC)ccc1-2	CYP2C9 inhib 64
O=C(NCc1ccncc1)c1ccc(Br)o1	none (no result: sEH act, sEH inhibitor)
CCn1c(=O)c(-[n+]2ccccc2)c(O)c2ccccc21	none
COc1ccccc1CNC(=O)COC(=O)c1ccc(NC(N)=O)cc1	none (no result: sEH act, sEH inhibitor)
COc1ccc(OC)c2c(C)cc(N3CCN(C(=O)c4ccc(Cl)cc4)CC3)nc12	CYP2C9 inhib 56
Cc1ccc2nc(SCC(=O)Nc3c(C)n(C)n(-c4ccccc4)c3=O)[nH]c2c1	none
CCN(CC)c1nc2ccccc2nc1-n1nc(C)cc1C	none
Cc1ccc(CSc2nc3c(c(=O)[nH]2)C(c2ccncc2)C2=C(CCCC2=O)N3)cc1 (stereo unspecified)	CYP2C19 inhib 94, CYP2C9 inhib 95
CN(c1ccccc1)S(=O)(=O)c1cc(C(=O)N2CCN(c3ccccn3)CC2)ccc1Cl	CYP2C19 inhib 73, CYP2C9 inhib 99
Cc1cc(C)n2c(SCC(=O)Nc3cc(C)on3)nnc2n1	none (no result: CYP2C19 activ, CYP2C19 inhib, CYP2C9 inhib, CYP2C9 act)
COc1ccc([N+](=O)[O-])cc1/C=N/NC(=O)/C(=C\c1cccs1)NC(=O)c1ccccc1	none
COc1nc(-c2ccc(Cl)cc2)ccc1-c1noc(-c2ccco2)n1	none
COC(=O)c1cccc(S(=O)(=O)N2CCC(c3nc4ccccc4o3)CC2)c1	none (no result: CYP2C19 activ, CYP2C19 inhib, CYP2C9 inhib, CYP2C9 act)
COc1ccc(OC)c(N(CC(=O)NC2CC2)S(=O)(=O)c2ccc(C)cc2)c1	CYP2C19 inhib 84, CYP2C9 inhib 80
COC(=O)c1ccc(COc2cc(O)c3c(c2)OC(C)(C)CC3=O)cc1	CYP2C19 inhib 51
O=C(N/N=C\c1ccc(COc2ccc([N+](=O)[O-])cc2)o1)c1cccc(Cl)c1	CYP2C9 inhib 60
COc1ccc(NC(=O)CCC(=O)Nc2nnc(C(F)(F)F)s2)c(OC)c1	CYP2C9 inhib 65.2
CC(=O)Nc1ccc(SCC(=O)N(CCC#N)c2cc(C)cc(C)c2)cc1	CYP2C19 inhib 81.7, CYP2C9 inhib 70.1
CCOC(=O)c1cnn2c(C(F)(F)F)cc(-c3cn(C)nc3C)nc12	CYP2C19 inhib 57.1, CYP2C9 inhib 84.7
COc1ccc(C)cc1N(CC(N)=O)S(=O)(=O)c1ccc(C)cc1	CYP2C19 inhib 90, CYP2C9 inhib 54 (no result: sEH act, sEH inhibitor)
Cc1ccc(S(=O)(=O)N/N=C\c2ccc([N+](=O)[O-])o2)cc1	CYP2C9 inhib 79
CCC(C)(C)n1nnnc1C(c1cc2ccc(OC)cc2[nH]c1=O)N1CCCCC1 (stereo unspecified)	none
CC(C)(C)c1cccc(OCCCSc2ncccn2)c1	none
CN(c1ccccc1)S(=O)(=O)c1ccc(C(=O)OCC(=O)NCc2ccco2)cc1	CYP2C19 inhib 97.1, CYP2C9 inhib 94.4
COc1cc(CNCc2ccccn2)ccc1OCc1cccc(Cl)c1	CYP2C19 inhib 83.4
COc1ccc(-n2c(SC3CCOC3=O)nc3ccccc3c2=O)cc1OC (stereo unspecified)	CYP2C9 inhib 69 (no result: sEH act, sEH inhibitor)
c1ccc(-c2nc(-c3ccncc3)no2)cc1	CYP2C19 inhib 94
CCN(C(=O)c1ccnc(C(C)(C)C)c1)c1ccccc1	CYP2C19 inhib 60.6
O=S(=O)(c1ccc2ccccc2c1)N1CCN(S(=O)(=O)N2CCCCC2)CC1	none
Cc1ccc(NC(=S)NCc2cccs2)cc1	CYP2C19 inhib 57.4
O=C(O)COCc1nc2ccccc2[nH]1	none
CCc1[nH]nc2c1C(Cc1ccccc1)C(C#N)=C(N)O2 (stereo unspecified)	CYP2C19 inhib 53
CCCCC(=O)Nc1ccnc(-c2cccnc2)n1	CYP2C19 inhib 98, CYP2C9 inhib 76
